For some of these results: Entries with a potency or affinity are not part of this list. Active and inactive are the calls of the source. Unless noted, the rule behind the calls is not given here.
What was measured:
[1] = antimalarial activity against Dd2 strain (AID 2302;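 active = growth inhibition above 50% at the single 2 µM test dose, taken to imply half-maximal potency below 2 µM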;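 note: 0% = DMSO untreated growth and 100% = chloroquine plus artemisinin killed control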); details: P. falciparum Dd2 in RBCs, LDH growth readout, 72 h; at 2 µM; hits give high values
[2] = HepG2 cytotoxicity, primary screen, cytotoxicity control for P. falciparum antimalarial project, cell-based, ATP luminescence (AID 2303;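 active = inhibition above 50%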;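 note: 0% = DMSO wells and 100% = digitonin-killed cells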); details: HepG2 viability, 24-48 h, at 10 µM, hits give high values
[3] = target: L-lactate dehydrogenase (Plasmodium falciparum (isolate CDC / Honduras)) (UniProt Q27743); experiment: PfLDH activity inhibition – cell lysate, 3D7 strain, counter-screen for P. falciparum growth inhibition project (AID 2304);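 note: 0% = vehicle and 100% = reference inhibitor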; details: P. falciparum 3D7 crude extract, LDH APAD/NBT absorbance; at 2 µM; hits give high values
[4] = inhibition of 3D7 malaria parasite growth – strain 3D7 (AID 2306);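 note: 0% = DMSO wells and 100% = chloroquine plus artemisinin control wells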; details: P. falciparum 3D7 erythrocytic growth, LDH absorbance, 72 h; at 2 µM; hits give high values
[5] = target: Calcium-dependent protein kinase 1 (Plasmodium falciparum (isolate 3D7)) (UniProt P62344); experiment: PfCDPK1 kinase inhibitors, biochemical, TCAMS library (AID 1159585; cut-off not given, nearly all actives have IC50 up to about 0.98 µM;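 note: inhibitors leave more ATP so luminescence rises with inhibition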); details: recombinant PfCDPK1, Kinase-Glo ATP depletion luminescence
[6] = target: Plasmodium falciparum protein kinase 6 (PK6, PF3D7_1337100) (UniProt Q8IDW1); experiment: PfPK6 kinase inhibitors, biochemical, TCAMS library (AID 1159586); details: recombinant PfPK6, Kinase-Glo ATP depletion luminescence
[7] = target: Protein kinase 7 (PK7), Plasmodium falciparum 3D7 (PF3D7_0213400) (UniProt Q7YTF7); experiment: inhibition of Plasmodium PK7 catalytic activity – biochemical, TCAMS antimalarial set, Kinase-Glo luminescence (AID 1159587); details: recombinant PfPK7, Kinase-Glo ATP depletion luminescence
[8] = target: Calcium-dependent protein kinase 4 (Plasmodium falciparum (isolate 3D7)) (UniProt Q8IBS5); experiment: PfCDPK4 kinase inhibitors, biochemical, TCAMS library (AID 1159588; cut-off not given, nearly all actives have IC50 up to about 0.91 µM); details: recombinant PfCDPK4, Kinase-Glo ATP depletion luminescence
Calcium-dependent protein kinase 4 (Plasmodium falciparum (isolate 3D7)), sequence (Q8IBS5 whole entry, looked up): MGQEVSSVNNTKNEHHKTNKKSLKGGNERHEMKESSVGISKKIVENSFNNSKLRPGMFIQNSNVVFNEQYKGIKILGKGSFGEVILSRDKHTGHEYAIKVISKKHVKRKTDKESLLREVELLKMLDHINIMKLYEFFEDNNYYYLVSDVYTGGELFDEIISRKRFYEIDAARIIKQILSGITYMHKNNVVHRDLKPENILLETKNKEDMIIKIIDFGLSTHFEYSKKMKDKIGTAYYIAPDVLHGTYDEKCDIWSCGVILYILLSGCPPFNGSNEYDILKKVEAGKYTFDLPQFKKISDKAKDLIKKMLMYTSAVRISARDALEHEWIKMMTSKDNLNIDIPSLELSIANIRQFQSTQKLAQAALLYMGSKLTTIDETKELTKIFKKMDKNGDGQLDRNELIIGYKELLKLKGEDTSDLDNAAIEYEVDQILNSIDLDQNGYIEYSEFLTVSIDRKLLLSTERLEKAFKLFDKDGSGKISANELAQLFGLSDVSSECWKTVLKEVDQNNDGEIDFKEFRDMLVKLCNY

Calcium-dependent protein kinase 1 (Plasmodium falciparum (isolate 3D7)), sequence (P62344 whole entry, looked up): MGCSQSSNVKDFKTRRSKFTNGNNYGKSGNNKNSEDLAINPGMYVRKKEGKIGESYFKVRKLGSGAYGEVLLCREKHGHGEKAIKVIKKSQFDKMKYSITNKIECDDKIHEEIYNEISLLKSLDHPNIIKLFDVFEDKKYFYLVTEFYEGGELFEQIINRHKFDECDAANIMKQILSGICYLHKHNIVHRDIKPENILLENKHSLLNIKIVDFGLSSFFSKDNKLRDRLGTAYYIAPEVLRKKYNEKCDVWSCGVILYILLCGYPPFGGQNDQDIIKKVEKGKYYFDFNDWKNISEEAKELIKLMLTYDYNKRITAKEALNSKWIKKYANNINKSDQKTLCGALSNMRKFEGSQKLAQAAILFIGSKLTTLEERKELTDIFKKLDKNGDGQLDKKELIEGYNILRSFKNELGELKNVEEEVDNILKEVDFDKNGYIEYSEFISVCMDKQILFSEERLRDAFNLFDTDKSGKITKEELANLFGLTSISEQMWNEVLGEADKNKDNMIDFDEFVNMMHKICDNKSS
Protein kinase 7 (PK7), Plasmodium falciparum 3D7 (PF3D7_0213400), sequence (Q7YTF7 1-343): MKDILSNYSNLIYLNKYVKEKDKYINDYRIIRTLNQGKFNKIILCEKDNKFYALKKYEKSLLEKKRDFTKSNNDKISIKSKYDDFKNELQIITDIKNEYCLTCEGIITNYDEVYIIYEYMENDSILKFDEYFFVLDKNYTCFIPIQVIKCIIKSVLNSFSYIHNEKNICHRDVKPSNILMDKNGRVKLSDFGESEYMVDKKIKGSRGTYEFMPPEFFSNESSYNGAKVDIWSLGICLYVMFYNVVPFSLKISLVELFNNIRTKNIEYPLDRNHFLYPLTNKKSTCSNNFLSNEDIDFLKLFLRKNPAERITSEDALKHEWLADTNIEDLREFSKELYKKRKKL
L-lactate dehydrogenase (Plasmodium falciparum (isolate CDC / Honduras)), sequence (Q27743 whole entry, looked up): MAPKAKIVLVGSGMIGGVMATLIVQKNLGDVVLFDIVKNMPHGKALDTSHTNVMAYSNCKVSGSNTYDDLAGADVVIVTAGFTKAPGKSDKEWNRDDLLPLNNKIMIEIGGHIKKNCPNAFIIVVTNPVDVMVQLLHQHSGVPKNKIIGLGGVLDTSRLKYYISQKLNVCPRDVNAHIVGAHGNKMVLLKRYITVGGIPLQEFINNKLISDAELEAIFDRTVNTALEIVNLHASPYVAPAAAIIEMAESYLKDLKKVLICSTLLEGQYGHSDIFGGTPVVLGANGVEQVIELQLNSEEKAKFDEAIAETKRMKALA
Plasmodium falciparum protein kinase 6 (PK6, PF3D7_1337100), sequence (Q8IDW1 1-305): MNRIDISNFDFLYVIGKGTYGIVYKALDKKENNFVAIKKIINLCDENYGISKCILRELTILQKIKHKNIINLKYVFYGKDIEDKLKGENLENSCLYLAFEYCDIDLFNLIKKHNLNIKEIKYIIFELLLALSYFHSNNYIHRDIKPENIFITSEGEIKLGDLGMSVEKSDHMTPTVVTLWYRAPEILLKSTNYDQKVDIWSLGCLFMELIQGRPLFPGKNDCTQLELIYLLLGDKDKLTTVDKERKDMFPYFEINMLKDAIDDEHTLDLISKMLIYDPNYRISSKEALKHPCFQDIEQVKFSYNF

CCCNCc1ccc(-c2ccc(CN(CCOC)C(=O)c3ccco3)cc2)nc1
active: growth inhibition [4] 91%
inactive: growth inhibition [1] 21% | inhibition [2] 1% | inhibition [3] -7% | outcome [5] | outcome [6] | outcome [7] | outcome [8]

COc1ccc(-c2csc3nc(C)nc(Cl)c23)cc1OC
active: growth inhibition [1] 95% | growth inhibition [4] 97%
inactive: inhibition [2] -10% | inhibition [3] -6% | outcome [5] | outcome [6] | outcome [7] | outcome [8]

Cc1ccc(Cc2cnc(NCCSCc3ccc(CN4CCOCC4)o3)[nH]c2=O)cn1
active: growth inhibition [4] 95%
inactive: growth inhibition [1] -3% | inhibition [2] 2% | inhibition [3] -4% | outcome [5] | outcome [6] | outcome [7] | outcome [8]

CC(C)CN(C)Cc1ccc(-c2ccc(-c3nc4ccccc4[nH]3)s2)cc1
active: growth inhibition [1] 76% | growth inhibition [4] 97%
inactive: inhibition [2] 8% | inhibition [3] 2% | outcome [5] | outcome [6] | outcome [7] | outcome [8]

O=C(NC1CCN(Cc2ccccc2)CC1)c1ccc(CNC2CCN(Cc3ccccc3)CC2)cc1
inactive: inhibition [2] 14% | inhibition [3] 3% | outcome [5] | outcome [6] | outcome [7] | outcome [8]
active: growth inhibition [1] 58% | growth inhibition [4] 99%

O=c1cc(NCCCNCc2cccc(Oc3ccccc3)c2)[nH]c2ccccc12
active: growth inhibition [1] 67% | growth inhibition [4] 93%
inactive: inhibition [2] -4% | inhibition [3] -1% | outcome [5] | outcome [6] | outcome [7] | outcome [8]

CCOc1cc(C(=O)NCCc2ccc(Cl)c(Cl)c2)ccc1-c1nc2ccc(Cl)cc2[nH]1
inactive: growth inhibition [1] 47% | inhibition [2] 9% | inhibition [3] -4% | outcome [5] | outcome [6] | outcome [7] | outcome [8]
active: growth inhibition [4] 100%

CNCCNCc1cccc(-c2cccc(-c3nc4ccc(C(F)(F)F)cc4[nH]3)c2)c1
inactive: inhibition [2] 22% | inhibition [3] -2% | outcome [5] | outcome [6] | outcome [7] | outcome [8]
active: growth inhibition [1] 97% | growth inhibition [4] 100%

O=C(C=Cc1cc([N+](=O)[O-])ccc1Cl)N1CCC(CCN2CCC(c3c[nH]c4ccccc34)CC2)CC1
inactive: growth inhibition [1] 26% | inhibition [2] 25% | inhibition [3] -2% | outcome [5] | outcome [6] | outcome [7] | outcome [8]
active: growth inhibition [4] 92%

COc1cc(-c2nc(-c3ccccc3)c(-c3ccc(C(=O)c4ccc(F)cc4)cc3)[nH]2)cc(OC)c1O
active: growth inhibition [1] 100% | growth inhibition [4] 101%
inactive: inhibition [2] 0% | inhibition [3] -3% | outcome [5] | outcome [6] | outcome [7] | outcome [8]

Cc1cc(N[C@@H](CC(C)C)C(=O)Nc2ccccc2)nc(Nc2ccccc2)n1
active: growth inhibition [1] 93% | growth inhibition [4] 99%
inactive: inhibition [2] -2% | inhibition [3] -1% | outcome [5] | outcome [6] | outcome [7] | outcome [8]

COc1c(C2=CCN(CCCCNC(=O)c3ccc(-c4ccc(C#N)cc4)cc3)CC2)ccc2c1CCCC2
inactive: inhibition [2] 44% | inhibition [3] 7% | outcome [5] | outcome [6] | outcome [7] | outcome [8]
active: growth inhibition [1] 82% | growth inhibition [4] 94%

Cc1cccc(C(=O)Nc2ccnc(N(C)CCCN(C)Cc3cccc(O)c3)c2)c1
active: growth inhibition [1] 71% | growth inhibition [4] 94%
inactive: inhibition [2] 27% | inhibition [3] -3% | outcome [5] | outcome [6] | outcome [7] | outcome [8]

O=C(Nc1ccc(Cl)cc1)OCCn1nnnc1C(c1ccc(Cl)cc1)N1CCOCC1 (stereo not drawn)
active: growth inhibition [1] 79% | growth inhibition [4] 90%
inactive: inhibition [2] 1% | inhibition [3] 4% | outcome [5] | outcome [6] | outcome [7] | outcome [8]

O=C(N[C@@H](CC1CCCCC1)C(=O)NCCN1CCCC1)c1ccc(O)c(-c2cccc(C(F)(F)F)c2)c1
inactive: inhibition [2] -11% | inhibition [3] -4% | outcome [5] | outcome [6] | outcome [7] | outcome [8]
active: growth inhibition [1] 55% | growth inhibition [4] 99%

Cc1cccc2[nH]c(-c3cccc(-c4cccc(CNCc5ccc(S(C)(=O)=O)cc5)c4)c3)nc12
inactive: inhibition [2] 13% | inhibition [3] 0% | outcome [5] | outcome [6] | outcome [7] | outcome [8]
active: growth inhibition [1] 66% | growth inhibition [4] 100%

CC(NC(=O)c1cc(-c2ccccc2)nc2c1cnn2C(C)C)C1CC1 (stereo not drawn)
inactive: inhibition [2] 35% | inhibition [3] -2% | outcome [5] | outcome [6] | outcome [7] | outcome [8]
active: growth inhibition [1] 88% | growth inhibition [4] 101%

Cc1cc(=O)c(-c2ccc(Oc3ccc(C(F)(F)F)cc3)cc2)c(C)n1O
active: growth inhibition [1] 78% | growth inhibition [4] 94%
inactive: inhibition [2] 18% | inhibition [3] 0% | outcome [5] | outcome [6] | outcome [7] | outcome [8]

O=C1OC2(CCN(Cc3cccc(-c4ncc[nH]4)c3)CC2)CN1CCNCc1ccccc1
active: growth inhibition [4] 94%
inactive: growth inhibition [1] -1% | inhibition [2] -8% | inhibition [3] -1% | outcome [5] | outcome [6] | outcome [7] | outcome [8]

COc1ccc(CN=C(N)Nc2nc(-c3ccc(OCCCn4ccnc4)cc3)cs2)cc1
inactive: inhibition [2] 15% | inhibition [3] -5% | outcome [5] | outcome [6] | outcome [7] | outcome [8]
active: growth inhibition [1] 67% | growth inhibition [4] 100%

Cc1cc(N(C)C2CCN(C)C2)nc(Nc2ccc(Cl)cc2)n1 (stereo not drawn)
active: growth inhibition [1] 88% | growth inhibition [4] 100%
inactive: inhibition [2] 8% | inhibition [3] 0% | outcome [5] | outcome [6] | outcome [7] | outcome [8]

Cn1cccc1CCNCc1ccc(-c2cccc(-c3nc4ccccc4[nH]3)c2)cc1
active: growth inhibition [1] 66% | growth inhibition [4] 88%
inactive: inhibition [2] 1% | inhibition [3] 3% | outcome [5] | outcome [6] | outcome [7] | outcome [8]

CCNc1cc(C(=O)N[C@@H](Cc2ccccc2)[C@H](O)CN[C@@H](C)c2ccccc2)cc(N2CCCC2=O)c1
active: growth inhibition [1] 96% | growth inhibition [4] 98%
inactive: inhibition [2] 7% | inhibition [3] 8% | outcome [5] | outcome [6] | outcome [7] | outcome [8]

Cc1cccc2[nH]c(-c3ccc(-c4ccc(CN5CCC(C(N)=O)CC5)cc4)cc3)nc12
active: growth inhibition [4] 91%
inactive: growth inhibition [1] 32% | inhibition [2] 8% | inhibition [3] 1% | outcome [5] | outcome [6] | outcome [7] | outcome [8]

O=C(Nc1ccc(-c2csc3nccn23)cc1)c1ccc(Cl)cc1
inactive: inhibition [3] -5% | outcome [5] | outcome [6] | outcome [7] | outcome [8]
active: growth inhibition [1] 50% | inhibition [2] 54% | growth inhibition [4] 100%

Cn1cnc2nc(NCCc3ccccc3)nc(NCc3cccc4ccccc34)c21
inactive: inhibition [2] 16% | inhibition [3] -2% | outcome [5] | outcome [6] | outcome [7] | outcome [8]
active: growth inhibition [1] 98% | growth inhibition [4] 95%

Cc1[nH]c(C)c(-c2ccc(Br)cc2)c(=O)c1Cl
active: growth inhibition [1] 77% | growth inhibition [4] 94%
inactive: inhibition [2] 22% | inhibition [3] -2% | outcome [5] | outcome [6] | outcome [7] | outcome [8]

O=C(Cc1ccc(NC(=O)c2ccc(O)c(-c3ccc(Cl)c(Cl)c3)c2)cc1)NCCN1CCCCC1
inactive: inhibition [2] 12% | inhibition [3] -4% | outcome [5] | outcome [6] | outcome [7] | outcome [8]
active: growth inhibition [1] 63% | growth inhibition [4] 95%

Cc1ccccc1C1CCN(C2CCC(NC(=O)/C=C/c3ccc(C#N)cc3)CC2)CC1 (stereo not drawn)
active: growth inhibition [4] 87%
inactive: growth inhibition [1] 13% | inhibition [2] 39% | inhibition [3] 0% | outcome [5] | outcome [6] | outcome [7] | outcome [8]

Cc1ccc(-c2cccc3c(NC(=O)Nc4ccc5nccc(N6CCN(C)CC6)c5c4)cccc23)cn1
inactive: inhibition [2] 6% | inhibition [3] -7% | outcome [5] | outcome [6] | outcome [7] | outcome [8]
active: growth inhibition [1] 89% | growth inhibition [4] 90%

CC(=O)Nc1sc(C)c(C)c1CN1CCc2ccccc2C1
inactive: inhibition [2] -8% | inhibition [3] 1% | outcome [5] | outcome [6] | outcome [7] | outcome [8]
active: growth inhibition [1] 94% | growth inhibition [4] 93%

COc1ccccc1-c1ccc(C(=O)NCC2CCCN(Cc3cccc(C(F)(F)F)c3)C2)s1 (stereo not drawn)
active: growth inhibition [4] 81%
inactive: growth inhibition [1] 37% | inhibition [2] 18% | inhibition [3] 3% | outcome [5] | outcome [6] | outcome [7] | outcome [8]

COc1ccc(-n2nc(C(=O)NCc3ccccc3OC)c3ccccc3c2=O)cc1
inactive: inhibition [2] 2% | inhibition [3] 0% | outcome [5] | outcome [6] | outcome [7] | outcome [8]
active: growth inhibition [1] 94% | growth inhibition [4] 102%

Clc1cccc(-c2nc(Nc3ccnc(-c4ccc(CN5CCOCC5)cc4)c3)c3ccccc3n2)c1
inactive: inhibition [2] 8% | inhibition [3] -4% | outcome [5] | outcome [6] | outcome [7] | outcome [8]
active: growth inhibition [1] 65% | growth inhibition [4] 100%

Cc1cc(C)cc(Oc2c(C(F)(F)F)oc3c(CN4CC(C)OC(C)C4)c(O)ccc3c2=O)c1 (stereo not drawn)
active: growth inhibition [1] 54% | growth inhibition [4] 89%
inactive: inhibition [2] 5% | inhibition [3] 1% | outcome [5] | outcome [6] | outcome [7] | outcome [8]

N#Cc1ccc(NC(=NCc2cccnc2)Nc2ccc(-c3ccccc3)cc2)c(O)c1
inactive: growth inhibition [1] 46% | inhibition [2] 2% | inhibition [3] -3% | outcome [5] | outcome [6] | outcome [7] | outcome [8]
active: growth inhibition [4] 101%

COc1ccc(C2C(C(=O)Nc3ccc(C)c(F)c3)c3cc(OC)c(OC)cc3C(=O)N2C)cc1 (stereo not drawn)
inactive: growth inhibition [1] 26% | inhibition [2] 6% | inhibition [3] -2% | outcome [5] | outcome [6] | outcome [7] | outcome [8]
active: growth inhibition [4] 81%

C=CCN1Cc2c(O)cccc2C(c2ccc(O)c(O)c2)C1 (stereo not drawn)
active: growth inhibition [4] 97%
inactive: growth inhibition [1] 6% | inhibition [2] -5% | inhibition [3] 0% | outcome [5] | outcome [6] | outcome [7] | outcome [8]

O=C(/C=C/c1ccc(Cl)c(Cl)c1)NCCCCCN1CCC(NS(=O)(=O)c2cc(Cl)cc(Cl)c2)CC1
active: growth inhibition [4] 83%
inactive: growth inhibition [1] 5% | inhibition [2] 7% | inhibition [3] 3% | outcome [5] | outcome [6] | outcome [7] | outcome [8]

C=CCn1c(SCC(=O)Nc2cc(Cl)ccc2Cl)nc2sc(C)cc2c1=O
active: growth inhibition [1] 96% | growth inhibition [4] 97%
inactive: inhibition [2] 8% | inhibition [3] 0% | outcome [5] | outcome [6] | outcome [7] | outcome [8]

O=C(Nc1ccc(-c2cccc(-c3nc4ccccc4[nH]3)c2)cc1)Nc1ccc(F)c(F)c1F
active: growth inhibition [1] 96% | inhibition [2] 74% | growth inhibition [4] 100%
inactive: inhibition [3] 5% | outcome [5] | outcome [6] | outcome [7] | outcome [8]
